The text below walks through data of PMC5540273 (PLoS ONE, 2017).

Each structure is given as a SMILES string.

Test systems include MAPKAPK5; MARK1; MARK2; MARK3; MARK4; MAST1.
Details in all cases: concentration: 1 μM, replicates: in singlicate; n = 1
In another assay the test system is T1, MEK1.
T1 construct: gene MAP2K1

Another assay deals with T2, MEK2.
T2 construct: gene MAP2K2

For a further assay, the system named is T3, MEK3.
T3 construct: gene MAP2K3

The next assay deals with T4, MEK4.
T4 construct: gene MAP2K4
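Note: KINOMEscan kinase panel screen.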

As for `COc1cc(Nc2nccc(N3CCC(NC(=O)c4cc5ccccc5s4)C3)n2)cc(OC)c1OC` (stereo not shown) [GSK1379760], the “%Inh” value is 1% with MAPKAPK5; 7% in the assay with MARK1; 12% in the assay on MARK2; 0% in the assay on MARK3; 22% with MARK4; 1% in the assay with MAST1. For the same compound, the “%Inh” value was 7% with MEK1, 0% in the assay on MEK2, 3% in the assay on MEK3 and 0% in the assay with MEK4.
As to `O=C(Nc1cccc(-c2nn3ncccc3c2-c2ccnc(Nc3ccccc3)n2)c1)c1c(F)cccc1F` [GSK198271], the “%Inh” value with MAPKAPK5, in the assay on MARK1, with MARK2, with MARK3, with MARK4 and with MAST1 was 0% each time. For the same compound, the “%Inh” value in the assay with MEK1 is 70%; in the assay with MEK2 it was 77%; with MEK3, 3%; in the assay on MEK4, 39%.
Consider `Cc1cccc(NC(=O)Nc2ccc(Oc3ncnc4ccn(C)c34)cc2)c1`, for which the “%Inh” value in the assay with MAPKAPK5 was 0%; with MARK1 it was 0%; in the assay with MARK2, 0%; in the assay with MARK3 it was 6%; in the assay on MARK4, 0%; in the assay with MAST1, 0%. In addition, the “%Inh” value in the assay on MEK1 is listed as 0%; with MEK2, 29%; in the assay with MEK3, 5%; with MEK4, 0%.
With `C[C@@H](Oc1cc(-n2cnc3cc(-c4ccnc(NCCS(C)(=O)=O)c4)ccc32)sc1C(N)=O)c1ccccc1Cl` [GSK907232], the “%Inh” value came to 0% in the assay with MAPKAPK5; 11% in the assay with MARK1; 34% in the assay with MARK2; 43% in the assay on MARK3; 20% in the assay on MARK4; 6% in the assay on MAST1. The “%Inh” value worked out at 0% with MEK1, 0% with MEK2, 0% with MEK3 and 26% in the assay on MEK4.
On to `O=C(O)C(F)(F)F.O=C(O)C(F)(F)F.O=c1[nH]ccc2nc(N[C@@H]3CCCNC3)nc(Nc3ccc(S(=O)(=O)N4CCOCC4)cc3)c12` [GSK2177277], for which the “%Inh” value in the assay on MAPKAPK5 was found to be 61%; with MARK1 it was 95.3%; with MARK2 it was 98.2%; with MARK3, 90.5%; in the assay with MARK4 it was 97.1%; with MAST1, 27%. The “%Inh” value in the assay with MEK1 is given as 96.6%; in the assay on MEK2, 91.6%; with MEK3, 99.4%; in the assay with MEK4 it was 99.4%.
Turning to `Cc1ccc(C)c(NC(=O)NC2CCN(c3ccnc(Nc4ccc(F)cc4)n3)C2)c1` (stereo not shown) [GSK1379720], the “%Inh” value is 0% with MAPKAPK5; 0% in the assay with MARK1; 0% with MARK2; 0% in the assay with MARK3; 0% with MARK4; 35% with MAST1. The “%Inh” value with MEK1 stood at 0%; with MEK2, 0%; in the assay on MEK3, 0%; with MEK4 it was 4%.
As to `COc1ccc(CNC(=O)NC2CCN(c3ccnc(Nc4ccc(F)cc4)n3)CC2)cc1` [GSK1379788], the “%Inh” value turned out to be 0% in the assay on MAPKAPK5; 0% with MARK1; 0% in the assay with MARK2; 0% in the assay on MARK3; 0% in the assay with MARK4; 3% in the assay with MAST1. The “%Inh” value came to 0% in the assay on MEK1, 9% in the assay with MEK2, 0% in the assay on MEK3 and 45% with MEK4.
As to `Cn1cc(-c2[nH]c3cc(NC(=O)[C@H](N)C4CCCCC4)cc4c3c2C=NNC4=O)cn1`, the “%Inh” value in the assay on MAPKAPK5 is 0%; with MARK1 it was 83%; in the assay with MARK2 it was 88%; with MARK3, 88%; in the assay with MARK4 it was 91.8%; in the assay with MAST1 it was 87%. In addition, the “%Inh” value in the assay with MEK1 amounted to 65%; with MEK2, 67%; in the assay on MEK3 it was 46%; in the assay with MEK4 it was 14%.
Regarding `Nc1n[nH]c2cnc(-c3ccccc3)cc12` [SB-642124], the “%Inh” value was 0% in the assay on MAPKAPK5; 0% with MARK1; 0% in the assay on MARK2; 0% in the assay on MARK3; 0% in the assay on MARK4; 14% in the assay with MAST1. Moreover, the “%Inh” value was determined as 0% in the assay on MEK1, 0% with MEK2, 0% in the assay with MEK3 and 37% with MEK4.
Regarding `Cl.c1ccc(-c2ccc3c(Nc4ccc5[nH]ncc5c4)ccnc3c2)nc1` [GW440137], the “%Inh” value came to 0% in the assay on MAPKAPK5; 0% in the assay on MARK1; 0% in the assay with MARK2; 0% with MARK3; 15% in the assay on MARK4; 0% in the assay with MAST1. Besides, the “%Inh” value in the assay on MEK1 was determined as 0%; in the assay with MEK2, 5%; in the assay on MEK3, 0%; with MEK4 it was 0%.
With `Cn1cc(-c2ccc3c(c2)CCN3C(=O)Cc2cccc(F)c2)c2c(N)ncnc21` [GSK2603358], the “%Inh” value in the assay with MAPKAPK5 is listed as 0%; in the assay on MARK1, 69%; in the assay on MARK2, 0%; in the assay on MARK3, 0%; in the assay on MARK4, 34%; in the assay on MAST1 it was 5%. Besides, the “%Inh” value was 15% in the assay on MEK1, 0% with MEK2, 0% in the assay with MEK3 and 26% in the assay with MEK4.
As to `O=C(Nc1cccc(-c2nn3ccccc3c2-c2ccnc(Nc3cccc(F)c3)n2)c1)c1c(F)ccc(F)c1Cl` [GSK357952], the “%Inh” value in the assay with MAPKAPK5 stood at 0%; in the assay with MARK1, 0%; in the assay on MARK2, 3%; in the assay with MARK3, 3%; in the assay with MARK4, 0%; in the assay on MAST1 it was 0%. Further, the “%Inh” value in the assay with MEK1 is given as 0%; in the assay with MEK2, 15%; in the assay with MEK3, 0%; in the assay on MEK4, 25%.
Consider `Cn1cc(-c2ccc3c(c2)CCN3C(=O)Cc2cccc(Cl)c2)c2c(N)ncnc21` [GSK2606590], for which the “%Inh” value is recorded as 0% with MAPKAPK5; 2% with MARK1; 2% in the assay on MARK2; 3% in the assay on MARK3; 11% in the assay on MARK4; 0% in the assay on MAST1. The “%Inh” value in the assay with MEK1 stood at 19%; in the assay on MEK2, 0%; in the assay on MEK3, 0%; in the assay with MEK4, 33%.
With `CNC(=O)c1ccccc1Nc1nc(Nc2ccc(N3CCOCC3)cc2)ncc1Cl.Cl` [GSK1576028], the “%Inh” value came to 0% in the assay with MAPKAPK5; 95.2% with MARK1; 92.6% in the assay with MARK2; 95.5% in the assay on MARK3; 96.8% in the assay with MARK4; 0% in the assay on MAST1. The “%Inh” value in the assay on MEK1 was 88%; in the assay with MEK2, 87%; in the assay on MEK3, 87%; in the assay with MEK4, 74%.
Regarding `CN(C)S(=O)(=O)c1cc(-c2ccc3nccc(-c4cccc(S(N)(=O)=O)c4)c3c2)cnc1N` [GSK1669921], the “%Inh” value in the assay with MAPKAPK5 stood at 8%; with MARK1 it was 0%; with MARK2, 0%; in the assay on MARK3, 0%; in the assay on MARK4, 0%; in the assay with MAST1 it was 0%. Further, the “%Inh” value in the assay with MEK1 was found to be 7%; with MEK2, 0%; in the assay with MEK3, 0%; in the assay on MEK4 it was 27%.
Turning to `CC(=O)Nc1nc2cnc(Nc3cc(NC(=O)c4cccc(C5(C#N)CC5)c4Cl)ccc3C)nc2s1`, the “%Inh” value was found to be 0% in the assay with MAPKAPK5; 1% with MARK1; 19% with MARK2; 0% in the assay with MARK3; 10% with MARK4; 23% in the assay on MAST1. Besides, the “%Inh” value in the assay with MEK1 worked out at 0%; in the assay on MEK2, 0%; with MEK3 it was 0%; with MEK4, 5%.
